The results in this text go back to PubChem BioAssay.

The source made the active and inactive calls.

The nature of test [1]: small molecules captured by biotinylated probe aFSTL3 – biochemical, small-molecule microarray, fluorescence 635/667, stem cell growth factor project, primary screen (AID 1064).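 Further: measures binding of the biotinylated anti-FSTL3 antibody to printed compounds.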 The conditions noted are these: higher = more signal.
Test [2] is described as follows: binders from COS7 lysate, DM2A8 probe, primary screen, torsin A project, cell lysate, small-molecule microarray, fluorescence 635/667 (AID 1065). The conditions noted are these: higher = more signal, COS7 lysate expressing mutant human TOR1A.
Test [3] can be described thus: small molecules captured by biotinylated probe aFGF2 – biochemical, small-molecule microarray, fluorescence 635/667, stem cell growth factor project, primary screen (AID 1067).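 Further: measures binding of biotinylated aFGF2 protein to printed compounds on slides; z-score merges feature fluorescence and signal-to-noise across triplicate slides.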 Particulars: higher = more signal.
The nature of test [4]: small molecules captured by biotinylated probe aFGF10 – biochemical, small-molecule microarray, fluorescence 635/667, stem cell growth factor project, primary screen (AID 1071).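 Further: score merges 667 nm spot intensity and signal to noise from triplicate slides.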 The conditions noted are these: higher = more signal.
Test [5] concerns the target Neurogenic locus notch homolog protein 2 (Homo sapiens) (UniProt Q04721). Put plainly: small molecules binding Notch2 protein – biochemical, small-molecule microarray, 635 nm fluorescence, stem cell growth factors, primary screen (AID 1073). The conditions noted are these: higher = more signal.
For test [6], the target named is Pro-neuregulin-1, membrane-bound isoform (Homo sapiens) (UniProt Q02297). Put plainly: small molecules binding neuregulin-1 protein – biochemical, small-molecule microarray, fluorescence 635/667, psychiatric disease protein project, primary screen (AID 1075).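 Further: score combines 667 nm spot fluorescence with signal to noise.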 Particulars: NRG1 binding, 635 nm fluorescence, higher = more signal.
Test [7] has as its system Neuregulin-1 EGF-like domain. As to the kind of experiment: small molecules binding NRG1 EGF domain – biochemical, small-molecule microarray, 635 nm fluorescence, primary screen (AID 1081).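 Further: binding of the protein to compounds printed on small-molecule microarray slides.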 The conditions noted are these: higher = more signal.
Test [8] can be described thus: FRG1 expression reporter modulators in myotubes – cell-based, C2C12 myotubes, firefly/Renilla luciferase, luminescence, FRG1 inhibition for FSHD, primary screen (AID 1084). Particulars: FRG1 promoter luciferase, higher = more signal, called active from +8 up or from −8 down.
Test [9] in a line: small molecules captured by biotinylated probe aFST – biochemical, small-molecule microarray, fluorescence 635/667, stem cell growth factor project, primary screen (AID 1086).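 Further: score merges 667 nm fluorescence with signal-to-noise of each printed compound spot.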 Particulars: higher = more signal.
Test [10] is described as follows: binders of probe aHhip on microarray, primary screen, stem cell growth factor project, biochemical, small-molecule microarray, fluorescence 635/667 (AID 1087).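 Further: score merges spot fluorescence at 667nm with spot signal to noise ratio.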 The conditions noted are these: higher = more signal.
In test [11] the test system is PRMT1 (protein arginine N-methyltransferase 1). Put plainly: small molecules binding arginine methyltransferase PRMT1 – biochemical, small-molecule microarray, 635 nm fluorescence, primary screen (AID 1088).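 Further: binding of Prmt1 protein to compounds spotted on small-molecule microarray slides.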 Particulars: higher = more signal.
A short description of test [12]: growth effects on S. cerevisiae YJM789 – YJM789 clinical isolate, OD600, 24 h, basal, primary screen (AID 1089).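 Further: growth of clinical yeast isolate S. cerevisiae YJM 789 seeded 1000 cells per well; test concentration not given here.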 Particulars: higher = more signal, called active from +8 up or from −8 down.
Test [13] is described as follows: S. pombe growth modifiers, basal conditions – strain 972, OD600, 24 h, no modulator, primary screen (AID 1090).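 Further: basal condition with compound alone and no growth modifier present; test concentration not given here.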 Particulars: S. pombe 972 growth, higher = more signal, called active from +8 up or from −8 down.
Test [14] is described as follows: budding yeast growth modifiers under rapamycin – strain BY4716, OD600, 96 h, primary screen (AID 1091). Further: test concentration not given here. The conditions noted are these: S. cerevisiae BY4716 + rapamycin, higher = more signal, called active from +8 up or from −8 down.
Test [15] addresses Torsin-1A-interacting protein 2 (Homo sapiens) (UniProt Q8NFQ8). As to the kind of experiment: small molecules binding lysate-expressed LULL1 – cell lysate, human LULL1 lysate, 635/667 nm fluorescence, primary screen (AID 1092).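 Further: score merges per-feature 667 nm fluorescence with signal-to-noise.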 The conditions noted are these: small-molecule microarray, hLULL1 lysate binding, 635 nm fluorescence; higher = more signal.
The nature of test [16]: optical density change of DRC41 E. coli – strain DRC41, OD650, 24 h, E. coli filamentation project, primary screen (AID 1093).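 Further: MC1000 strain lacking acrAB efflux and sulA so SOS filamentation is blocked; test concentration not given here.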 Particulars: E. coli DRC41 growth, higher = more signal, called active from +8 up or from −8 down.
A short description of test [17]: probe aLefty2 binding to arrayed compounds – biochemical, biotinylated probe, 635/667 nm fluorescence, primary screen (AID 1094).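 Further: score merges spot fluorescence near 667 nm with spot signal-to-noise ratio.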 Particulars: small-molecule microarray, higher = more signal.
The subject of test [18] is Noggin (protein binding on small-molecule microarray). As to the kind of experiment: small molecules binding Noggin protein – biochemical, 635/667 nm fluorescence, primary screen (AID 1095).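 Further: score merges 667 nm feature fluorescence with signal to noise over triplicate slides.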 The conditions noted are these: 635 nm fluorescence, higher = more signal.
In test [19] the target is Neurogenic locus notch homolog protein 3 (Homo sapiens) (UniProt Q9UM47). Put plainly: small molecules binding NOTCH3 protein – biochemical, 635/667 nm fluorescence, primary screen (AID 1096). The conditions noted are these: small-molecule microarray, 635 nm fluorescence, higher = more signal.
Test [20] is described as follows: probe aEGFR binding to arrayed compounds – biochemical, biotinylated probe, 635/667 nm fluorescence, primary screen (AID 1097).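 Further: probe is a biotinylated anti-EGFR antibody binding compounds printed on slides; score combines fluorescence near 667 nm and signal to noise of each spot.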 The conditions noted are these: small-molecule microarray, higher = more signal.

Sequence of Torsin-1A-interacting protein 2 (Homo sapiens) (Q8NFQ8 whole entry, looked up): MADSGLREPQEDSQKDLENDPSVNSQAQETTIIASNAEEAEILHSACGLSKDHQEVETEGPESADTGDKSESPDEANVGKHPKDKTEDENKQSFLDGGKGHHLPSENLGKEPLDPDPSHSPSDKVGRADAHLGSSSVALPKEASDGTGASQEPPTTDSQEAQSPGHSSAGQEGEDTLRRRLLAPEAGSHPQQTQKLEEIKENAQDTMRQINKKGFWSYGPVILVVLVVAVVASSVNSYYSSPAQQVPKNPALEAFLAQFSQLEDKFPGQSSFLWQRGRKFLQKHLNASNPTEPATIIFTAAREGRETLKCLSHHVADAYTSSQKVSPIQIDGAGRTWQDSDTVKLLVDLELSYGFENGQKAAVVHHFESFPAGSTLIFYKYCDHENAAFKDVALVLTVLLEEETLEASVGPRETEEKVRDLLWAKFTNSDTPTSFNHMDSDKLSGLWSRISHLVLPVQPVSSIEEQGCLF
Sequence of Neurogenic locus notch homolog protein 3 (Homo sapiens) (Q9UM47 whole entry, looked up): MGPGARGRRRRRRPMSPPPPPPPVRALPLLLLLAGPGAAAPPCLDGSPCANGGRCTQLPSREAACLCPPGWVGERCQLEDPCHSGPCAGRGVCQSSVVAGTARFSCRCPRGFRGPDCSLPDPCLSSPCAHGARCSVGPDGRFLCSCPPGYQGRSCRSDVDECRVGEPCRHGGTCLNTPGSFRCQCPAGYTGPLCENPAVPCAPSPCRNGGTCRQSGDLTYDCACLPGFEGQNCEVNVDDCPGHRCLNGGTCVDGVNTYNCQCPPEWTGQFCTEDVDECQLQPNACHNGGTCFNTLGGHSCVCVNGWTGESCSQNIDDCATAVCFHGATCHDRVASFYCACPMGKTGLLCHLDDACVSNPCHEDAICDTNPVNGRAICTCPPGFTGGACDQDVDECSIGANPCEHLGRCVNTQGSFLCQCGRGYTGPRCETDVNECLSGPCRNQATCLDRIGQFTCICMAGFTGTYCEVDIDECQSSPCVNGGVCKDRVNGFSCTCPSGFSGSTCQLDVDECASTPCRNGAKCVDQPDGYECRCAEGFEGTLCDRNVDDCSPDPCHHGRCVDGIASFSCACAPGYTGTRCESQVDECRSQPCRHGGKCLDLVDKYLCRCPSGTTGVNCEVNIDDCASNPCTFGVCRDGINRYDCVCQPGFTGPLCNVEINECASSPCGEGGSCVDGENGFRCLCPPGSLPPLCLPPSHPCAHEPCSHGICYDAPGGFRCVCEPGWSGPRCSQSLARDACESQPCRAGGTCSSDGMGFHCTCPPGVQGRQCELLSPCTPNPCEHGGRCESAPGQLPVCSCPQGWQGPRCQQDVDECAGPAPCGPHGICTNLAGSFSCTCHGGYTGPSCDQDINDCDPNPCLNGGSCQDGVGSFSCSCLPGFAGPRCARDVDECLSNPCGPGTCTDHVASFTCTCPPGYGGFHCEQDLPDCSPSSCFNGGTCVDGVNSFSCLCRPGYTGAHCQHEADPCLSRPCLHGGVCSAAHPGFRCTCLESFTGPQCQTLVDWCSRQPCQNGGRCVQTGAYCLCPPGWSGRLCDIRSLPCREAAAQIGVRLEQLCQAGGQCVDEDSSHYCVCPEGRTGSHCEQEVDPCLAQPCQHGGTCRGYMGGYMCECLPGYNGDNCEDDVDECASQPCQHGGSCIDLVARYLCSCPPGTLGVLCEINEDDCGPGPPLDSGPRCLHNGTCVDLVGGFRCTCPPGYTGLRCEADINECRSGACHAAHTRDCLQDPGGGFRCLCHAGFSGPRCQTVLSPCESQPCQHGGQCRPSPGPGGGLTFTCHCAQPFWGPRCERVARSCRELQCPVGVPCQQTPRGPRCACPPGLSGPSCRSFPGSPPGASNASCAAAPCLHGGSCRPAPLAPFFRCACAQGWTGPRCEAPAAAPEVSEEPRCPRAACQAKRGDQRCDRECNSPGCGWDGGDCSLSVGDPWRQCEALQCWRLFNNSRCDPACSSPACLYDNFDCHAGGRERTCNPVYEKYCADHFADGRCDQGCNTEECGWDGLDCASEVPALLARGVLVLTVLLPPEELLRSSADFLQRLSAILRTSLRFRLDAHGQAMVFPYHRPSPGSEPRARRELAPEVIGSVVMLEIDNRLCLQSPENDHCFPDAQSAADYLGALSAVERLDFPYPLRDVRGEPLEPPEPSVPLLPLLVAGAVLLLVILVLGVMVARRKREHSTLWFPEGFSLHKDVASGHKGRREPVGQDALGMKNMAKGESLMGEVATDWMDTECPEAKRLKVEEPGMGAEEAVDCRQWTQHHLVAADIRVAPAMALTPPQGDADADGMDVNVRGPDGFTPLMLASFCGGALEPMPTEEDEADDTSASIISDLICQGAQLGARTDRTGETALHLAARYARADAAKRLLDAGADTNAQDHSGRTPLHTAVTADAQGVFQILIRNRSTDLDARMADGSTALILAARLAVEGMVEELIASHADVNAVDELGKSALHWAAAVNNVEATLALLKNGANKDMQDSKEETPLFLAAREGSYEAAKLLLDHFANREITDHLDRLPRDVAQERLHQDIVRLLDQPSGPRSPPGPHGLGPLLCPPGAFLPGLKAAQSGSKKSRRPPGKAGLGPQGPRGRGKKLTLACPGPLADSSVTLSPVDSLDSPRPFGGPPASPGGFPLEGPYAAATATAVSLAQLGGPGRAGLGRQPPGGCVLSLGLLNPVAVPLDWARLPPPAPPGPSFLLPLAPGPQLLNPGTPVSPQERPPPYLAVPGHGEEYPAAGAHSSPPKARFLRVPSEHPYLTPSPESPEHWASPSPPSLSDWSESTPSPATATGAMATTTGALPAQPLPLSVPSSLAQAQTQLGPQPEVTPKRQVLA
Sequence of Pro-neuregulin-1, membrane-bound isoform (Homo sapiens) (Q02297 whole entry, looked up, the tested form may be a part, canonical isoform): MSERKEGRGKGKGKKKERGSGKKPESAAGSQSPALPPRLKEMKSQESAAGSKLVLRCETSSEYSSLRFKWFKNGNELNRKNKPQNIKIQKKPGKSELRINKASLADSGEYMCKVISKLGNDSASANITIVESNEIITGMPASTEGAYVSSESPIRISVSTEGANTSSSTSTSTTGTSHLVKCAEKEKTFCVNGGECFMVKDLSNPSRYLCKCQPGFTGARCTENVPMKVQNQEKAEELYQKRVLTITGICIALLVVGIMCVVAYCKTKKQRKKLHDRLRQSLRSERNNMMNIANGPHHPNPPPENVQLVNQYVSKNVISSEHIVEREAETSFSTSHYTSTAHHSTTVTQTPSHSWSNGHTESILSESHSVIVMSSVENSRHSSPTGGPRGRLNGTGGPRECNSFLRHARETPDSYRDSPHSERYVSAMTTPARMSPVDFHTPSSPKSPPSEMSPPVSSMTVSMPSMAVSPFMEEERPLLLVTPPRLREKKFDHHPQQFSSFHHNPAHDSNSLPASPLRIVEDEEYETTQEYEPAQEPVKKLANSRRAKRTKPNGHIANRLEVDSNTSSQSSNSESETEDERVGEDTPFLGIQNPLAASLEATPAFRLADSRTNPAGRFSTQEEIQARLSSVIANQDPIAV

Take `COC(=O)[C@@]1(Cc2ccc(OC)cc2)[C@H]2c3cc(C(=O)N4CCCC4)n(CCn4cc([N+](=O)[O-])nc4C)c3C[C@H]2CN1C(=O)c1ccccc1`: the composite z-score is 2.45 in [1]; 2 in [2]; 0.861 in test [3]; 1.25 in [4]; 1.5 in test [5]; 1.58 in test [6]. In addition, the composite z-score is 1.31 in [7]; 2.71 in test [9]; 3.56 in test [10]; -0.153 in test [11]; 3.38 in test [15]; 1.25 in [17]. In addition, the composite z-score in test [18] came to 0.152; in [19], 0.413; in test [20], 0.924. The z-score is 2.02 (inactive) in test [8]; -0.382 (inactive) in test [12]; 0.28 (inactive) in [13]; 0.725 (inactive) in test [14]; -1.01 (inactive) in test [16].
In the case of `COCCCNC(=O)[C@@]1(CCC(=O)OC(C)(C)C)COC(c2ccc(OCCCO)cc2)=N1`, the composite z-score was -0.0885 in [1]; 0.355 in [2]; -0.0659 in test [3]; 0.611 in [4]; 0.844 in test [5]; 1.63 in [6]. Further, the composite z-score in test [7] is 1.21; in test [9], 0.579; in test [10], -0.12; in test [11] it was 1.59; in test [15], 3.51; in test [17] it was -0.0906. Moreover, the figures for the composite z-score in [18], in [19] and in [20] were 0.337, 0.571 and -0.13, respectively. In addition, the z-score is -0.604 (inactive) in [8]; -0.649 (inactive) in test [12]; 0.132 (inactive) in [13]; -2.07 (inactive) in test [14]; 0.488 (inactive) in test [16].
Turning to `CN(C)C(=O)[C@]1(Cc2ccccc2)N=C(c2ccc(OCCCO)cc2)O[C@@H]1c1ccccc1CN=[N+]=[N-]`, the composite z-score was -0.106 in test [1]; 1.31 in test [2]; -0.0465 in [3]; 1.18 in test [4]; 1.62 in test [5]; 1.33 in [6]. Also, the composite z-score is 1.22 in [7]; 0.879 in test [9]; -0.126 in [10]; 1.53 in test [11]; 3.15 in test [15]; -0.0153 in test [17]. The composite z-score was found to be 0.605 in [18], 1.07 in [19] and 0.0176 in test [20]. Moreover, the z-score in [8] was -0.783 (inactive); in [12], -1.8 (inactive); in test [13], -0.531 (inactive); in test [14] it was -0.293 (inactive); in [16], 0.702 (inactive).
With `CCOC(=O)C1=CCC(c2cc3ccccc3[nH]2)N(CCN2CC(C(=O)OCC)=CCC2c2cc3ccccc3[nH]2)C1` (stereo not given), the composite z-score was -0.0107 in test [1]; -0.75 in [2]; -0.0216 in test [3]; 0.433 in test [4]; 1.06 in test [5]; 1.82 in [6]. Also, the composite z-score in test [7] was 1.32; in test [9] it was 0.74; in [10], -0.361; in test [11], 1.4; in test [15], 3.38; in test [17], 0.0094. Further, the composite z-score in test [18] is 0.38; in test [19], 0.862; in [20], -0.0084. The z-score in test [8] was 2.57 (inactive); in test [12] it was -1.61 (inactive); in test [13] it was 0.97 (inactive); in [14], -0.34 (inactive); in test [16] it was 0.053 (inactive).
For `COCCCNC(=O)[C@@H]1c2ccccc2C(=O)N(Cc2ccc(OC(F)(F)F)cc2)[C@H]1c1ccc(CO)cc1`, the composite z-score was -0.388 in test [1]; 0.0383 in test [2]; 0.015 in [3]; 0.235 in test [4]; 0.329 in test [5]; 0.244 in test [6]. Also, the composite z-score in test [7] is 0.617; in [9], 0.541; in [10], 1.03; in test [11] it was 1.34; in [15] it was 2.36; in [17], -0.0687. The figures for the composite z-score in test [18], in test [19] and in test [20] were 0.489, 0.554 and -0.0949, respectively. Also, the z-score is -0.228 (inactive) in test [8]; -0.975 (inactive) in [12]; -0.153 (inactive) in test [13]; -0.97 (inactive) in [14]; -0.518 (inactive) in test [16].
